Only some compounds are listed: those with a hit (about 3.2% of all), similar ones and a draw of the others.
AmpC inh detg – blocks E. coli AmpC beta-lactamase in detergent assay; P00811; AmpC hydrolysis of nitrocefin, absorbance 480 nm, 0.01% Triton; Potency, µM (doses to about 114 µM), inactives show at the highest dose activity change, negative = inhibition, hits mostly inhibitors; 0.041% of 370,000 active; AID 485294;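 further: 0% = no-compound wells and -100% = no-enzyme wells; nearly all actives have a fitted effect of over 25% in size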
Target sequence (P00811 whole entry, looked up): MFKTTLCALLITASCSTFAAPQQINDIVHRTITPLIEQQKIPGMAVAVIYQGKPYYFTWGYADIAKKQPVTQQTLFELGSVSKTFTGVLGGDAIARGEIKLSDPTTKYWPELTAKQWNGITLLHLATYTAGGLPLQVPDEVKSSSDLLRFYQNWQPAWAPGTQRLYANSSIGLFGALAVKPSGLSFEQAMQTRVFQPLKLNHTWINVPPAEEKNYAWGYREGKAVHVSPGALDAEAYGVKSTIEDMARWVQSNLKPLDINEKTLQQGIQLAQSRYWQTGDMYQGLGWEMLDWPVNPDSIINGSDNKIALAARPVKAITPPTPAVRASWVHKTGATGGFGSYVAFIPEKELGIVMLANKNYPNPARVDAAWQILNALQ
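AmpC (5.3 nM in the dispensed reagent) in 20 mM phosphate pH 7.0 with 0.01% (detergent screen) or 0.0001% Triton X-100 was preincubated with compounds for 15 min at room temperature. Nitrocefin was then added from an 800 uM solution, and hydrolysis was followed at 480 nm.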
Sm TGR inh – S. mansoni TGR enzyme inhibition; Potency, µM (titrated, usually from 114 µM), without a hit: top-dose activity change, negative = inhibition, usual class: inhibitors; AID 485364; purified TGR, DTNB reduction, TNB absorbance 405 nm; 3% of 360,000 active; Q962Y6; further: nearly all actives have a fitted effect of over 60% in size
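TGR 20 nM + NADPH 100 uM (dispensed conc.), cpd preinc 15 min RT; start with NADPH (500 uM addition) then DTNB (15 mM addition). Kinetic TNB absorbance, 405 nm filter. Four-parameter Hill fit across titration.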
AMA1 RON2 block – inhibitors of Plasmodium falciparum AMA1-RON2 interaction. AlphaScreen AMA1-biotinylated RON2 peptide binding. Potency, µM (titrated, usually from 58.2 µM), without a hit: at the top dose activity change, negative = inhibition, hits mostly inhibitors. 0.2% of 360,000 active;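 further: 0% = vehicle wells and -100% = peptide control; nearly all actives have a fitted effect of over 45% in size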
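AMA1 (3D7) with his tag at 25 nM final met compounds first, then biotinylated RON2 peptide at 25 nM; detection used donor plus acceptor beads, 10 µg/mL apiece, read by AlphaScreen after 30 min at room temperature.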
AmpC inh no detg – AmpC beta-lactamase inhibition without detergent | AmpC nitrocefin hydrolysis, absorbance 480 nm, 0.0001% Triton | Potency, µM (doses to about 57.1 µM), inactives show at the highest dose activity change, negative = inhibition, hits mostly inhibitors | 0.52% of 330,000 active | P00811;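 further: plate controls were no compound for no effect and no enzyme for full effect; nearly all actives have a fitted effect of over 20% in size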
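AmpC (5.3 nM in the dispensed reagent) in 20 mM phosphate pH 7.0 with 0.01% (detergent screen) or 0.0001% Triton X-100 was preincubated with compounds for 15 min at room temperature. Nitrocefin was then added from an 800 uM solution, and hydrolysis was followed at 480 nm.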
RE007 growth inh – less growth of the S. pombe RE007 Vpr strain | AID 651644 | Potency, µM (titrated, usually from 92.2 µM), for the others: at the highest dose activity change, negative = less growth, most hits filed as inhibitors | S. pombe RE007 Vpr strain, BacTiter-Glo ATP luminescence, 24 h | 0.21% of 360,000 active; active means well fitted falling curve with a large enough effect; inconclusive means small, poorly fitted or top-dose-only effect; inactive means no such curve, though single readings can be large or run the other way; further: nearly all actives have a fitted effect of over 50% in size
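Fission yeast strain RE007, carrying one chromosomally integrated HIV-1 vpr copy, was seeded at OD 0.01 in PMG+AL medium with 23 nL pinned compound. After 24 h at 30 °C and 99% humidity, viability was read by BacTiter-Glo luminescence.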
Numbers without * were called inactive; ? = inconclusive; nt = no result shown; [ ] = remark or other dose. Unless noted, the call rests on the fitted dose curve; in most records, active means well fitted curve in the direction sought with a large enough effect; inconclusive means small, poorly fitted or top-dose-only effect, or another doubt; inactive means no such curve, though single readings can be large; an effect the other way counts as inactive or inconclusive. Unless noted, on the % scale 0 is the no-effect control and ±100 the full control effect; potency means the concentration at half of the fitted maximal effect.

SMILES | AmpC inh detg | Sm TGR inh | AMA1 RON2 block | AmpC inh no detg | RE007 growth inh
Fc1ccccc1C1c2[nH]c3ccccc3c2CCN1CCCn1cccn1 (stereo not given) | 12% | ? | -1% | 38% | -4%
COc1cccc(C2C(C(=O)c3cc4ccccc4o3)=C(O)C(=O)N2CCN2CCOCC2)c1 (stereo not given) | -10% | 40µM* | -17% | 7% | -8%
COC(=O)[C@@]12C[C@@H](CC(=O)NCC34CC5CC(CC(C5)C3)C4)C(=O)N(CCc3ccc(OC)c(OC)c3)C1=CCC(C)(C)C2 | nt | nt | -26% | nt | -12%
O=C(NCc1ccccc1)c1nc(S(=O)(=O)Cc2ccccc2)ncc1Cl | -3% | 8.9µM* | -5% | -20% | -6%
CCC(C)(C)n1nnnc1C(c1ccc(O)cc1)N1CCc2ccccc2C1 (stereo not given) | -2% | ? | 29% | -28% | -14%
Cc1ccc(-c2nc3ncccc3o2)cc1NC(=O)c1ccc(-c2ccc(Cl)cc2)o1 | -8% | -11% | nt | nt | nt
COc1ccccc1CN1COc2ccc3c(C)cc(=O)oc3c2C1 | 24% | 16% | nt | nt | nt
CC(C)(C)c1ccc(-c2nnc(-c3ccccc3NC(=O)c3cccc(C(F)(F)F)c3)o2)cc1 | -1% | 11% | nt | nt | nt
CCOC(=O)N1CCC2(CC1)C(C#N)=C(N)Oc1n[nH]c(C)c12 | -13% | 2% | -7% | -12% | -2%
CCOC(=O)c1sc(S(C)(=O)=O)c2c1CCc1conc1-2 | 0% | 13µM* | 4% | -11% | 8%
COc1ccc2cc(Br)ccc2c1CC(=O)N(C)C | -3% | nt | -3% | 13% | -17%
Cc1cccc(NC(=S)N/N=C/c2c[nH]c3ccccc23)c1 | -7% | -10% | 82%[11.6 µM] | 16µM* | -7%
O=S(NCc1ccco1)C12CC3CC(CC(C3)C1)C2 (stereo not given) | -14% | 22µM* | 2% | -18% | 4%
COc1ccccc1CN(Cc1cc2cc(C)ccc2[nH]c1=O)Cc1nnnn1Cc1ccco1 | -14% | 40µM* | -8% | -10% | -10%
CCOc1ccc(-c2nc(SCC(=O)NC3CCCC3)c(-c3ccccc3)[nH]2)cc1OC | 15% | 8% | nt | nt | nt
Cc1c(CBr)[n+](=O)c2c(n1[O-])C(Br)CCC2Br (stereo not given) | -6% | 4µM* | -24% | -11% | 0%
Cc1cc(C)c(NC(=O)CSc2nnc(-c3ccccn3)n2N)c(Cl)c1 | -8% | 20% | 18µM* | -4% | 8%
CCCN1CCC2(CC1)NC(C(=O)O)Cc1c2[nH]c2ccccc12 (stereo not given) | 7% | 25µM* | 7% | -10% | -12%
CN(C)c1ccc(C(c2nnnn2C(C)(C)C)N2CCc3ccccc3C2)cc1 (stereo not given) | -1% | 11µM* | nt | -5% | nt
O=C(Nc1ccc(Nc2ccccc2)cc1)C(Cl)Cl | -4% | -4% | -21% | -20% | -2%
CCOC(=O)C(C(=O)OCC)c1cc(Br)c2noc3c2c1C(=O)c1ccccc1-3 | 4% | 0.63µM* | -23% | -31% | ?
COC(=O)C1=C(C)N(Cc2ccco2)C(=O)N[C@@H]1c1cccc(C(F)(F)F)c1 | ? | 28µM* | nt | -10% | nt
Cc1cccc(C(C)C)c1NC(=O)COC(=O)c1cccc(S(=O)(=O)N2CCc3ccccc3C2)c1 | -6% | 1% | -8% | 7.9µM* | -17%
Cc1ccc(S(=O)(=O)c2nc(C)oc2NCc2ccccc2)cc1 | 50µM* | 2µM* | nt | -60% | nt
O=C1C2CC=C(Cl)CC2C(=O)N1CCN1CCOCC1 (stereo not given) | ? | -1% | 8% | -13% | 8%
COc1cc(OC)c(CN2CCc3c([nH]c4ccccc34)C2)cc1Br | 5% | 35µM* | -18% | 9% | -17%
O=C(Nc1ccccc1)NC1(C(=O)NCc2cccs2)CCCCC1 | 2% | 5% | -3% | 0.14µM* | -1%
COc1cc(/C=C2/C(=O)NC(=O)N(c3ccc(C)cc3)C2=O)cc(OC)c1OC | -6% | ? | 4% | -46% | 5%

Bioassay records deposited in PubChem by National Center for Advancing Translational Sciences (NCATS).
